Most compounds without a hit are left out; they make up all but 2.4% or so of the library.
D2 ag-1 = activates the human D2 dopamine receptor. P14416. DiscoveRx PathHunter D2 beta-arrestin, luminescence, 90 min; 100% = 57 uM dopamine signal. activation, % (test concentration not listed). hit rate 0.084% among 360,000; in the data active = activation above about 40%; inconclusive = between about 15% and that limit
Target sequence (P14416 whole entry, looked up): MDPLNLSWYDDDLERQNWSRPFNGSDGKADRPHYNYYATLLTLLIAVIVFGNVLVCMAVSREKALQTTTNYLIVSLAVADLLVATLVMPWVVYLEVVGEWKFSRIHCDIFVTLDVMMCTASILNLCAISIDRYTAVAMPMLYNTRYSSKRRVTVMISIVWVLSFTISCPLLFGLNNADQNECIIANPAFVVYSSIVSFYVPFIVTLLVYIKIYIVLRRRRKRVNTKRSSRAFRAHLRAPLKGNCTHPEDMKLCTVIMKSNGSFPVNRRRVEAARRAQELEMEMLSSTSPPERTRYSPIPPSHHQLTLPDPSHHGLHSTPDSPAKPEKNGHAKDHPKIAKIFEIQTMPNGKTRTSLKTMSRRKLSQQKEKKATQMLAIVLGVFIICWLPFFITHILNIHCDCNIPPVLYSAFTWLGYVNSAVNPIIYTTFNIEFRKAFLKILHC
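DiscoveRx PathHunter D2 beta-arrestin cells (2,100/well) attached overnight, then compound-stimulated 90 min at 37 C in HBSS/10 mM HEPES/0.1% Tween-20 buffer; beta-galactosidase complementation read by luminescence after 1 h at ambient temperature. Dopamine 57 uM final (EC100) as control.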
D2 antag = antagonizes the human D2 dopamine receptor | inhibition, % at 10 µM | hit rate 2% among 340,000 | HEK293 TREx D2 cells, calcium flux, dopamine EC80; in the data active = inhibition above about 30%; inactive = below that, where a call was filed; also: 0% is about no effect
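HEK293 T-REx D2 cells, tet-induced, calcium dye no-wash. Cpd pintool add, 180 s kinetic, then EC80 DA, 180 s kinetic. Ca flux read.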
D2 PAM-1 = positively modulates the human D2 dopamine receptor allosterically; P14416; HEK293 T-REx D2, calcium flux, EC20 dopamine potentiation; hit rate 0.34% among 340,000; potentiation, % at 10 µM;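 active = potentiation over 3 SD above the plate norm, cut at about 30% in these data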; also: 0% is about no effect
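Cells plated with tetracycline inducer and held overnight at 30 C; calcium dye loaded 30–90 min at room temperature; baseline taken, compound added and read 180 s; EC20 dopamine then added and read 180 s.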
D2 ag-2 = agonists of human D2 dopamine receptor; P14416; hit rate 0.53% among 340,000; HEK293 T-REx D2 cells, calcium flux agonist mode; activation, % at 2 µM; AID 485358;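 active = activation over 3 SD above normal in the single-dose calcium agonist read, cut at about 30% in these data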; also: 0% is about no effect
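Agonism scored from kinetic calcium signal (1 read/sec, 180 s) following compound pin transfer, after a 10 s baseline. Cells: HEK293 Trex line expressing inducible D2 receptor coupled to calcium, dye-loaded after overnight culture at 30 C.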
D2 PAM-2 = positive allosteric modulators of human D2 dopamine receptor; hit rate 0.23% among 360,000; potentiation, % (no concentration beside the values); P14416; DiscoveRx D2 beta-arrestin cells, luminescence, 90 min; 100% = 57 uM dopamine signal; in the data active = potentiation above about 50%; inconclusive = mostly about 30% to 49%
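PathHunter beta-arrestin assay in DiscoveRx D2 cells. Compounds were added with an EC20 of dopamine (50 nM final) for 90 min at 37 deg C. Luminescence was read 1 h after detection reagent, with 57 uM dopamine as the EC100 control.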
Active calls of the source: *; ? = inconclusive; · = not tested or not shown.

SMILES	D2 ag-1	D2 antag	D2 PAM-1	D2 ag-2	D2 PAM-2
COc1ccc(NC(=O)c2oc3ccccc3c2NC(=O)Cc2coc3ccc(C)cc23)cc1	·	·	3	0	·
CN(C)c1ccc(/C=C2\SC(=S)N(Nc3ncc(C(F)(F)F)cc3Cl)C2=O)cc1	-6	-19	-3	45*	-23
CC1=CC2=NC(=O)CC(C)(C(=O)N(CC(=O)NC3CCCC3)c3cc(C)cc(C)c3)N2C=C1 (stereo not drawn)	1	60*	10	0	-7
CC1CCCN(C2=C(Cl)C(=O)N(c3cccc(Cl)c3)C2=O)C1 (stereo not drawn)	-3	44*	1	1	-5
CC(CCc1ccccc1)NC(=O)c1ccc(C(=O)NC(C)CCc2ccccc2)cc1 (stereo not drawn)	0	-3	13	0	-14
Cc1cc(=O)n(CC(=O)Nc2ccc(Cl)c(Cl)c2)c(-n2nc(C)cc2C)n1	·	·	12	0	·
CCN(C(=O)CSc1nc(-c2ccc(C(C)C)cc2)no1)c1ccccc1	·	·	-2	1	·
COCC(=O)Nc1ncc(S(=O)(=O)c2ccc([N+](=O)[O-])cc2)s1	?	3	-3	0	?
COc1ccc(OCc2nnc(SCC(=O)Nc3cccc(Cl)c3)o2)cc1	-4	43*	-3	0	-1
COc1ccc(C(=O)OCC(=O)c2ccc(C3CCCCC3)cc2)cc1	1	9	1	1	1
Cc1[nH]c(=S)[nH]c(=O)c1Cc1ccc(OCC(C)C)cc1	-2	31*	-5	-1	-3
N/C(Cc1ccc(Cl)cc1)=N\OC(=O)c1ccc2ccccc2c1	?	-19	6	0	168*
CCn1cc(C(=O)NCC(=O)OC)c2cc(OC)c(OC)cc2c1=O	-1	2	-1	0	9
O=C(NCCCN1CCOCC1)c1cccc(S(=O)(=O)N2CCN(c3ccccc3)CC2)c1	-8	-13	13	0	-23
Cc1ccc(C(=O)O)cc1NC(=O)c1cccs1	1	44*	5	0	10
COc1cccc(C(=O)C2CCCN(Cc3cccn3-c3cccnc3)C2)c1 (stereo not drawn)	1	-2	-20	0	-11
CCCCN(C)C(=O)CN1C(=O)CCn2nc(-c3cn(C)c4ccccc34)cc21	·	·	2	1	·
O=C(Nc1cccc(S(=O)(=O)N2CCCCC2)c1)c1ccc(N2CCCC2=O)cc1	-2	1	51*	0	-8
CCOC(=O)c1cnc2c(ccc3ccccc32)c1Nc1ccc(N(C)C)cc1	·	·	-8	·	·
O=C(O)CCSc1nc(C(F)(F)F)cc(=O)n1-c1ccccc1	-2	33*	7	0	-9
O=C(NNC(=S)Nc1ccccc1)c1ccncc1	-7	-21	31*	0	-10
CCc1nc(SCC(=O)Nc2ccccc2OC)c2c(C)c(C)sc2n1	-6	-7	-9	1	9
CCOC(=O)c1oc2ccc(S(=O)(=O)n3nc(-c4ccc(C)cc4)cc3N)cc2c1C	-30	35*	2	0	0
Cc1ccc(NC(=O)CN(C)C(=O)c2cccc(S(=O)(=O)NCc3ccccc3)c2)cc1	-3	46*	-2	0	-38
O=C(CCNS(=O)(=O)c1ccc2c(c1)CCN2C(=O)C1CC1)N1CCN(c2ccccc2F)CC1	·	·	11	·	·
SMILES	D2 ag-1	D2 antag	D2 PAM-1	D2 ag-2	D2 PAM-2
CCN(CC)C(=O)/C(=C\c1ccncc1)NC(=O)c1ccccc1	-2	0	-6	2	-5
O=C1NC(Cc2ccc(O)cc2)c2nc3cc(Cl)ccc3c(=O)n2-c2cc(Cl)ccc21 (stereo not drawn)	-2	·	·	·	1
CCOC(=O)C(=NCCCN(C)C)NNc1cc(C(F)(F)F)ccc1Cl	0	35*	-14	-1	-6
CCOCCn1cnc2sc(C(=O)Nc3ccccc3C(=O)OC)c(C)c2c1=O	·	·	4	-1	·
Cc1ccc(C)c(N2CCN(C(=O)CCS(=O)(=O)c3ccc4c(c3)CC(=O)N4C)CC2)c1	·	·	1	0	·
O=C(O)CCC(=O)N1CCc2cc(S(=O)(=O)N3CCC(Cc4ccccc4)CC3)ccc21	-4	34*	1	1	-4
CC(C)N(C(=O)N1CCN(c2ccnc3cc(Cl)ccc23)CC1)C(C)C	3	31*	-8	-1	12
Cc1c(C)c2c(OCC(=O)NCc3ccco3)cc3c(c2oc1=O)CCC(C)(C)O3	-3	30*	3	1	-20
Cc1ccc(CNC(=O)Cn2c3ncccc3c(=O)n2-c2ccccc2)cc1	·	·	1	0	·
CCc1cccc(NC(=O)CSc2nnc(-c3cc4occc4n3C)n2-c2ccccc2C)c1	·	·	3	0	·
O=C(Cc1ccccc1)NC1CC(=O)N(c2ccc3c(c2)OCCO3)C1 (stereo not drawn)	·	·	7	1	·
O=C(CSCc1ccc(Cl)cc1Cl)Nc1ccc(O)cc1C(=O)O	12	21	3	3	59*
COc1ccc(C(=O)Nc2ccccc2C(=O)OCc2cc(=O)n3c4c(sc3n2)CCCC4)cc1	·	·	1	1	·
Cc1ccc2nc(SCC(=O)Nc3ccc(C)c(Cl)c3)nc(=O)n2c1	0	35*	11	-1	-8
CC(=O)NC(c1ccccc1)c1nc(-c2cccnc2)cs1 (stereo not drawn)	2	·	·	·	2
COc1ccccc1N1CCN(C2CCCN(Cc3c(F)cccc3F)C2)CC1 (stereo not drawn)	-4	53*	-21	0	-2
CN(CCOc1ccccc1)CC(O)COc1ccccc1 (stereo not drawn)	-4	51*	-29	2	-16
COc1cccc(C(=O)C2CCCN(Cc3cccc(-n4cccn4)c3)C2)c1 (stereo not drawn)	-3	32*	-23	-1	-10
O=C(COC(=O)CSc1nnc(-c2ccc(Cl)cc2)o1)Nc1cc(Cl)ccc1Cl	-3	5	-5	0	-15
COc1ccc(C(=O)O/N=C(\N)c2ccc(Cl)cc2)cc1	?	-18	1	0	0
CCN(c1ccc(F)cc1)S(=O)(=O)c1cccc2nsnc12	-1	-17	-12	0	-2
O=C(NCc1cccnc1)c1ccc(COc2ccccc2Cl)cc1	1	4	-5	-1	-13
CN(C)CCCNCCCNC(=O)c1ccccn1	-1	19	-5	-1	-4
O=C(COC(=O)/C=C/c1ccc(OC(F)F)cc1)NC(=O)NC1CCCCC1	-1	·	·	·	-3
Cc1ccc(Cn2c(=O)c3c(nc4n3CCN4c3cc(C)cc(C)c3)n(C)c2=O)cc1	·	·	-5	1	·
COc1ccc(-c2cn3c(n2)sc2cc(C(=O)NCCc4ccc(OC)cc4OC)ccc23)cc1	·	·	9	-1	·
Cc1ccc(C)c(N2CCN(C(=O)c3cc(S(=O)(=O)N4CCCCCC4)cn3C)CC2)c1	·	·	15	-1	·
Cc1ccc(-n2nc(CO)c(C(=O)NCc3cccs3)n2)cc1C	·	·	2	·	·
Clc1ccc(OCCOCCN2CCc3ccccc3C2)c(Cl)c1	0	64*	-28	0	-14

From PubChem
